Experimental findings from PubChem BioAssay AID743287 (Broad Institute, 2014) are described below.

The whole screen tested about 370,000 compounds, of which about 2,300 (0.62%) were called active. The sample holds actives, similar compounds and a random draw of the others, so the mix is not that of the screen. Unmarked numbers belong to inactive results.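 Rule for the calls: active = lowest replicate activation of at least 40%, so every replicate reaches that level; inactive = the rest.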

This test in a line: GLuc luminescence reporter in INS-1E cells, primary screen for activators of glucose-dependent secretion of insulin (AID 743287).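 Note: 0% = median of neutral control wells and 100% = median of IBMX positive control wells.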 The note with it: INS-1E GLuc reporter insulin secretion, 2-3 h, at 16.6 µM, active compounds read high.
On to `CCC(=O)N1C[C@@H](C)[C@H](OC)CN(C)C(=O)c2ccc(NC(=O)C3CCOCC3)cc2OC[C@@H]1C`, for which the activation is 8.65%.

Regarding `COc1cccc(-c2cnc3c(c2)C(=O)N([C@H](C)CO)C[C@H](C)[C@H](CN(C)S(=O)(=O)c2cccc(F)c2)O3)c1`, the activation was -6.84%.

Regarding `CC(C)NC(=O)N1CCCCN2[C@H](CO)[C@@H](c3ccc(Br)cc3)[C@H]2C1`, the activation is 1.31%.

As to `COc1ccc(CCNC(=O)CSc2nc(-c3ccc(OC)c(OC)c3)ccc2C#N)cc1`, the activation was 46.1%.

In the case of `COc1ccc(NC(=O)Nc2cccc3c2O[C@H](CN(C)Cc2ccncc2)[C@@H](C)CN([C@@H](C)CO)C3=O)cc1`, the activation is 3.69%.

For the molecule `CCOc1ncccc1C(=O)Nc1ccc(S(=O)(=O)Nc2nc(C)cc(C)n2)cc1`, the activation was 65.9% (active).

`COc1ccc(CN(C)Cc2nc3cc(OC)c(OC)cc3c(=O)[nH]2)c(OC)c1`: the activation was -31.6%.

With `C[C@H](CO)N1C[C@H](C)[C@H](CN(C)S(=O)(=O)c2ccccc2)Oc2ccc(NC(=O)Cn3cnnn3)cc2C1=O`, the activation is 12.8%.

In the case of `O=C(COc1cccc2c1CCNC2=O)NC1CCCCC1`, the activation was 44.9% (active).

For `COc1ccc(C(=O)Nc2ccc(C3(C#N)CCCC3)cc2)cc1OC`, the activation was -6.21%.

For `C=CCNc1nc(N)c([N+](=O)[O-])c(NC2CCCCC2)n1`, the activation is 20.2%.

Turning to `NS(=O)(=O)c1ccc(CNC(=O)c2cc(S(=O)(=O)N3CCOCC3)ccc2N2CCCC2)cc1`, the activation was 46.1% (active).

In the case of `COc1ccc(-c2c(NC(=O)c3ccco3)oc3ccc(Cl)cc3c2=O)cc1`, the activation is 106% (active).

With `O=C(C[C@H]1CC[C@H](NC(=O)CCN2CCCCC2)[C@@H](CO)O1)Nc1ccccc1`, the activation was 33.8%.

As for `CCCNC(=O)N1C[C@@H](O)COC[C@H]2O[C@H](CC(=O)N3CCC(Cc4ccccc4)CC3)CC[C@@H]21`, the activation was 2.87%.

For the molecule `C=CS(=O)c1sc(Cl)c(N2CCOCC2)c1[N+](=O)[O-]` (stereo not drawn), the activation is 99.9% (active).

For the molecule `O=c1[nH]c2ccccc2n1C1CCN(CCOc2ccccc2)CC1`, the activation was -4.23%.

For the molecule `O=C(Nc1ccc(S(=O)(=O)Nc2ncccn2)cc1)c1cncc(Br)c1`, the activation was 1.33%.

As to `C[C@H](CO)N1C[C@H](C)[C@@H](CN(C)Cc2ccccc2)Oc2c(NC(=O)CCCCCC(=O)Nc3ccccc3N)cccc2C1=O`, the activation is -7.28%.

Regarding `CNC[C@@H]1Oc2ccc(NC(C)=O)cc2CC(=O)N(C)C[C@@H]1C`, the activation was 3.12%.

`CCCNC(=O)N1CC(=O)N2[C@H](CO)[C@@H](c3ccc(-c4ccc(F)cc4)cc3)[C@H]2C1`: the activation is -19.7%.

Take `O=C(C[C@@H]1CC[C@@H](NC(=O)c2ccc3c(c2)OCO3)[C@H](CO)O1)NCc1ccc(Cl)cc1`: the activation was -2.44%.

Turning to `COc1ccccc1C(=O)NC(=O)COC(=O)C1CC1`, the activation was -1.88%.

In the case of `Clc1ccc(Cl)c(Oc2ccc(Oc3nc(Cl)ccc3Cl)cc2)n1`, the activation was 43.2% (active).

Regarding `C[C@@H]1CN([C@@H](C)CO)C(=O)CCCn2cc(nn2)CO[C@@H]1CN(C)C(=O)C1CCCCC1`, the activation is 5.75%.

For the molecule `NC(=O)c1oc2ccccc2c1NC(=O)Cc1ccccc1`, the activation is 9.27%.

For the molecule `C[C@@H]1CCCCO[C@@H](CN(C)S(=O)(=O)c2cn(C)cn2)[C@H](C)CN([C@@H](C)CO)C(=O)c2cc(NC(=O)Nc3ccccc3)ccc2O1`, the activation was 20.9%.

Consider `C[C@H](CO)N1C[C@H](C)[C@@H](CN(C)C(=O)C2CCCCC2)OCCCC[C@H](C)Oc2ccc(N(C)C)cc2C1=O`, for which the activation was -2.98%.

In the case of `CNC[C@@H]1Oc2cc(-c3ccccc3OC)ccc2S(=O)(=O)N([C@H](C)CO)C[C@H]1C`, the activation was 5.62%.

As for `C[C@@H]1CN([C@@H](C)CO)S(=O)(=O)c2ccc(Br)cc2O[C@@H]1CN(C)C(=O)CN(C)C`, the activation was 21.4%.

As for `CN(C)CC(=O)N[C@@H]1CC[C@H](CCn2cc(C3CCCC3)nn2)O[C@H]1CO`, the activation was -11.3%.

For `CC(C)(C)Oc1ccccc1Nc1nc(NCCO)nc(N2CCCC2)n1`, the activation is -9.68%.

For the molecule `C[C@@H]1CC=CC[C@H](c2ccc(F)cc2)NC(=O)[C@@H](Cc2ccccc2)N(C)C(=O)c2ccccc2O1` (mixture of isomers), the activation is -20.2%.

On to `CCN(CCO)C(=S)Nc1cc(C(=O)OC)ccc1C(=O)OC`, for which the activation was 18%.

Take `COc1ccc(CCNC(=O)CS(=O)(=O)Cc2nc(-c3ccc(C)cc3)oc2C)cc1OC`: the activation was -11.8%.

Consider `N#C[C@H]1[C@H](c2ccccc2)[C@@H](CO)N1C(=O)c1cccnc1`, for which the activation was 1.43%.

With `CCCN1Cc2cccc(C(=O)NCc3ccccc3)c2C1=O`, the activation is 72.4% (active).

Consider `CCOC(=O)C1(Cc2cccc(OC)c2)CCCN(S(=O)(=O)c2cccnc2)C1` (stereo not drawn), for which the activation is -3.61%.

`Cc1noc(C)c1NC(=O)N(C)C[C@@H]1OCCCC[C@@H](C)Oc2ccc(NC(=O)C3CCCCC3)cc2C(=O)N([C@@H](C)CO)C[C@H]1C`: the activation was -7.43%.

For the molecule `CCc1nc2c(OCCC3CCCCC3)cccn2c1N(C)C(=O)c1ccco1`, the activation is 42% (active).

In the case of `O=C(c1ccc(F)cc1)N1CC(=O)N2[C@@H](CO)[C@@H](c3ccc(C#Cc4ccc(F)cc4)cc3)[C@@H]2C1`, the activation was -24.9%.

`CCOc1ccc(CCNC(=O)COC(=O)CCS(=O)(=O)c2ccc(C)cc2)cc1OCC`: the activation is 54.2% (active).

In the case of `C[C@@H]1CN([C@@H](C)CO)C(=O)Cc2cc(NC(=O)Cc3ccccc3)ccc2O[C@H]1CN(C)Cc1ccc(C(=O)O)cc1`, the activation was 12.1%.

Consider `O=C(C[C@H]1C=C[C@H](NC(=O)c2cccc(F)c2)[C@@H](CO)O1)NCc1ccc(Oc2ccccc2)cc1`, for which the activation is 8.87%.

In the case of `CCOC(=O)C1(Cc2cccc(OC)c2)CCCN(C(=O)CCSC)C1` (stereo not drawn), the activation was 51.6% (active).

In the case of `O=C(NNC(=O)c1cccc(S(=O)(=O)Nc2ccc(Cl)cc2)c1)c1ccc(=O)[nH]c1`, the activation is 0.241%.

As to `Cn1ncc2c(N3CCCCC3)nc(NCCCO)nc21`, the activation was 60.1% (active).

Consider `CC1(C)OC(=O)C2=C(C[C@@H](C3CC3)O[C@H]2CCc2cccc(Cl)c2)O1`, for which the activation is -7.22%.
